Source: PubChem BioAssay (National Center for Advancing Translational Sciences (NCATS))
Hits are enriched below; roughly 3.7% of the tested compounds scored in any of these assays.
FH mod = Identification of activators of human fumarate hydratase by quantitative high-throughput screening | AID 1347055, 2019 | FH coupled MDH/diaphorase resazurin fluorescence, 15 min | actives 0.22% (n = 54,000) | Fumarate hydratase, mitochondrial (Homo sapiens), P07954 | Potency, µM (series often up to 79.9 µM), usual class: inhibitors; note: the screen sought activators but most active calls are inhibition curves; nearly all actives have a fitted effect of over 45% in size
NTMT1 inh = Primary qHTS for Inhibitors of N-terminal methyltransferase 1 (NTMT1): MTaseGlo Assay | N-terminal Xaa-Pro-Lys N-methyltransferase 1 (Homo sapiens), Q9BV86 | actives 2.5% (n = 59,000) | AID 1645870, 2021 | Potency, µM (series often up to 114 µM), usual class: inhibitors | NTMT1 MTase-Glo SAH luminescence, purified enzyme; note: nearly all actives have a fitted effect of over 65% in size
Target sequence (Q9BV86 whole entry, looked up): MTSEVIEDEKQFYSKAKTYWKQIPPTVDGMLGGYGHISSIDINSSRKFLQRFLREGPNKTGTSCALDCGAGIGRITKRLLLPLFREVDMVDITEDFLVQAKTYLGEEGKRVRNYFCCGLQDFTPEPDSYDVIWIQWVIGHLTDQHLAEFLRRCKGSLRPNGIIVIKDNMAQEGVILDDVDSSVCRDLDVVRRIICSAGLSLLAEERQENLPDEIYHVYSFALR
DYRK1A inh = Assay for Inhibitors of Dual-Specificity Tyrosine-(Y)-Phosphorylation Regulated Kinase 1A (Kinase-Glo assay); recombinant DYRK1A, Kinase-Glo ATP depletion luminescence; Potency, µM (doses to about 76.9 µM), usual class: inhibitors; actives 80% (n = 100); shares compounds with NTMT1 inh; AID 2705, 2010
CLK4 inh = Confirmation Assay for Inhibitors of CDC-like Kinase 4 (Kinase-Glo Assay): SAR round 2. actives 90% (n = 90). Potency, µM (top dose mostly 76.9 µM), actives largely listed as inhibitors. AID 493204, 2011. shares compounds with NTMT1 inh. recombinant Clk4, Kinase-Glo ATP luminescence, 4.5 h
Sfp qHTS opt = qHTS Assay for Inhibitos of Bacillus subtilis Sfp phosphopantetheinyl transferase (PPTase): Chemistry Optimization Followup | shares compounds with NTMT1 inh | actives 78% (n = 230) | purified Sfp PPTase enzyme activity, qHTS | Potency, µM (titrated, usually from 114 µM), most hits filed as inhibitors | AID 540350, 2011
Sfp inh gel = qHTS Assay for Inhibitors of Bacillus subtilis Sfp phosphopantetheinyl transferase (PPTase): Gel Based Assay | Potency, µM (series often up to 250 µM), actives largely listed as inhibitors | shares compounds with NTMT1 inh | AID 602362, 2012 | actives 90% (n = 45) | purified Sfp PPTase, gel-based product detection
Sfp inh SAR2 = qHTS Assay for Inhibitors of Bacillus subtilis Sfp phosphopantetheinyl transferase (PPTase): SAR Round 2 | AID 602370, 2012 | shares compounds with NTMT1 inh | Potency, µM (series often up to 57.1 µM), actives largely listed as inhibitors | purified Sfp enzyme, PPTase activity, qHTS | actives 87% (n = 230)
hGST A1-1 inh = qHTS Assay for Inhibitors of Bacillus subtilis Sfp phosphopantetheinyl transferase (PPTase): SAR in hGST A1-1. shares compounds with NTMT1 inh. hGST A1-1 enzyme activity counter-screen, qHTS. Potency, µM (top dose mostly 114 µM), hits mostly inhibitors. 55 tested, under 10 active. AID 602391, 2012
HSD17B4 inh = Extended Characterization of HPGD Inhibitors: Counterscreen Against HSD17b4; shares compounds with NTMT1 inh; purified HSD17B4, estradiol/NAD+, NADH fluorescence; AID 743187, 2013; Potency, µM (doses to about 57.1 µM), actives largely listed as inhibitors; actives 10% (n = 230)
ALDH1A1 counter = Extended Characterization of HPGD Inhibitors: Counterscreen Against ALDH1A1. AID 743195, 2013. actives 93% (n = 230). recombinant ALDH1A1, NADH fluorescence, propionaldehyde/NAD+. shares compounds with NTMT1 inh. Potency, µM (doses to about 57.1 µM), most hits filed as inhibitors
A number is an active result; . = inactive; ? = inconclusive; / = no result given. Calls come from the whole dose curve; as a rule, active = well fitted curve in the direction sought with a large enough effect; inconclusive = small, poorly fitted or top-dose-only effect, or another doubt; inactive = no such curve, though single readings can be large; an effect the other way counts as inactive or inconclusive.

SMILES	FH mod	NTMT1 inh	DYRK1A inh	others
O=c1c2ccccc2nc2sc(NCc3ccc(Sc4ccccc4)cc3)nn12	/	.	/
Cc1csc(CNc2ncnc3ccc(-c4ccco4)cc23)c1	/	.	/
CN(CC(=O)O)c1ncnc2ccc(-c3ccc4c(c3)OCO4)cc12	/	.	/	CLK4 inh=2.3µM
Cc1cc(C)n2ncc(C(=O)Nc3ccc(C(F)(F)F)cc3)c2n1	/	.	/
Cc1ccc(S(=O)(=O)NCC(=O)Nc2nc(-c3ccccc3)cs2)cc1	/	.	/
Cc1nc(C)c(-c2ccc3ncnc(NCCc4cnc[nH]4)c3c2)s1	/	?	26µM
Cc1nc(CCNc2ncnc3ccc(-c4ccc5c(c4)OCO5)cc23)cs1	/	.	/	CLK4 inh=0.0654µM
Cc1cnc(-c2ccccc2C(C)C)nc1NC(C)c1ccc(-c2cccnc2)cc1 (centres undefined)	/	.	/
CCOC(=O)c1ccoc1-c1ccc2ncnc(NCc3csc(C)n3)c2c1	/	.	.
OCc1ccc(-c2ccc3ncnc(NCCc4cnc[nH]4)c3c2)o1	/	?	23.2µM
O=C(O)c1ccc(-c2ccc3ncnc(NCCc4cnc[nH]4)c3c2)o1	/	.	9.23µM
c1nc(NCC2CCOC2)c2cc(-c3ccc4c(c3)OCO4)ccc2n1 (centres undefined)	.	25.1µM	0.0923µM
CC(=O)c1ccc(N2CCN(C(=O)c3ccc4c(c3)CCC(=O)N4)CC2)cc1	/	.	/
Cc1noc(C)c1-c1ccc2ncnc(NCc3ccc(F)cc3)c2c1	/	.	/
Cc1nc(CN(C)c2ncnc3ccc(-c4ccc5c(c4)OCO5)cc23)cs1	.	7.9µM	0.041µM
Cc1nc(CSc2ncnc3ccc(-c4ccc5c(c4)OCO5)cc23)cs1	/	?	2.6µM
